# Measured values taken from publication PMC7862700, “An all-to-all approach to the identification of sequence-specific readers for epigenetic DNA modifications on cytosine”.
# Experiments:
# Assay in all cases: DAPPL (digital affinity profiling via proximity ligation, sequencing); 10 mM Tris-HCl pH 7.5, 50 mM NaCl, 1 mM DTT, 4% glycerol, room temperature, 30 min; GST-TFs on glutathione beads, 16-mer random dsDNA library, 0.1% formaldehyde crosslink after washing; high values mean tight binding
# Conditions in all cases: protein: recombinant; tags: N-terminal GST; dsDNA, one strand shown
# ETV2 = target: T1, ETV2 (Homo sapiens, UniProt O00321 1-342)
# T1 sequence: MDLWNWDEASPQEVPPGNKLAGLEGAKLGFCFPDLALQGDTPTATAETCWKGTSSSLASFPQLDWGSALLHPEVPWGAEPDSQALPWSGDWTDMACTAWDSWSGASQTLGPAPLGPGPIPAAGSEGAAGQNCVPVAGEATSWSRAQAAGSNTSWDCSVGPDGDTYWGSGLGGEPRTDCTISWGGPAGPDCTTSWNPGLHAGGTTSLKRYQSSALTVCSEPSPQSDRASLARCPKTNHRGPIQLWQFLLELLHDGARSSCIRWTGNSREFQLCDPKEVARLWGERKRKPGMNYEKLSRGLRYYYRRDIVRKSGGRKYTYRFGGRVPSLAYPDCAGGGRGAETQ
# Method in brief: (§1)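 Human transcription factors fused to GST were expressed in yeast, captured on glutathione beads, given DNA barcodes and pooled with a GST-only negative control. Pools were incubated with 200 nmole of a 16-mer random double-stranded DNA library in Tris/NaCl/DTT/glycerol buffer at room temperature for 30 min. They were then washed, crosslinked with 0.1% formaldehyde, proximity-ligated (BsaI/T4 ligase, 1 h, 37 °C), PCR-amplified and sequenced on an Illumina NextSeq500. Binding signal is each 6-mer's read frequency for a factor divided by its frequency for the GST control.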
# ELF3 = target: T2, ELF3 (Homo sapiens, UniProt P78545 1-371)
# T2 sequence: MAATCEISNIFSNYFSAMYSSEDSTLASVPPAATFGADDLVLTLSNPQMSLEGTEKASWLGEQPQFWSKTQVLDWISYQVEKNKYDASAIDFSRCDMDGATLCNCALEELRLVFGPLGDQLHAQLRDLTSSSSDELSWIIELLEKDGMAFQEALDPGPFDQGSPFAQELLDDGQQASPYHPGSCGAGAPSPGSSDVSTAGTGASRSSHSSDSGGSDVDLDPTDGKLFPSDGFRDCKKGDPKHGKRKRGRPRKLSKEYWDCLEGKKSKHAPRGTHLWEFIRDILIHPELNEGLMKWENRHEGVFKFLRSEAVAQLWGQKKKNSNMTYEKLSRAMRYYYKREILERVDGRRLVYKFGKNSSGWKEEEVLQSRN
# Method in brief: as §1
# ERF = target: T3, ERF (Homo sapiens, UniProt P50548 1-548)
# T3 sequence: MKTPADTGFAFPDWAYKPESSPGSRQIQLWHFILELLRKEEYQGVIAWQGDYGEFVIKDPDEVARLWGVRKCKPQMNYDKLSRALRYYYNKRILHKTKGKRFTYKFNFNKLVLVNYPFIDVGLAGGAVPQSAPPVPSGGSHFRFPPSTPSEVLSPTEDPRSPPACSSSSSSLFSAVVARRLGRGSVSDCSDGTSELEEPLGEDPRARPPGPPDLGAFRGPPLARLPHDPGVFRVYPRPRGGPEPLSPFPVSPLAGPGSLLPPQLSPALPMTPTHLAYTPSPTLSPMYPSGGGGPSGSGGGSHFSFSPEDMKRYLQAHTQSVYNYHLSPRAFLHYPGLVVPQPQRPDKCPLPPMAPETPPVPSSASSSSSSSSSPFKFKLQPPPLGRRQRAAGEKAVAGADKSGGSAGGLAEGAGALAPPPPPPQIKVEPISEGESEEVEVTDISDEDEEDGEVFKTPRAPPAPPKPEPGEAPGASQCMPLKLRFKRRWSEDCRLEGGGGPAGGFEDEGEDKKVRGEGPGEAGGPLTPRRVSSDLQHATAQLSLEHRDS
# Method in brief: as §1
# ETV3L = target: T4, ETV3L (Homo sapiens, UniProt Q6ZN32 1-361)
# T4 sequence: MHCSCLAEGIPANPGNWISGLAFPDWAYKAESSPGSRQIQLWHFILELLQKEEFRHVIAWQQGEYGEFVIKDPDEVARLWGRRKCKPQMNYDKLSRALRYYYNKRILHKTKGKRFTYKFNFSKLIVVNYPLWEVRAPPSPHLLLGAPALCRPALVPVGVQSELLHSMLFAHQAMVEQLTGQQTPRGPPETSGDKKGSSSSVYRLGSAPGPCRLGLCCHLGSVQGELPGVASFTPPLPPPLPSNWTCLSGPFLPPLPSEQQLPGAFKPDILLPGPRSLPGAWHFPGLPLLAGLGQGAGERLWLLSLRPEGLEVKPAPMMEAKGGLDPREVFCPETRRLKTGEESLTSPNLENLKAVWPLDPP
# Method in brief: as §1
# ETS2 = target: T5, ETS2 (Homo sapiens, UniProt P15036 1-469)
# T5 sequence: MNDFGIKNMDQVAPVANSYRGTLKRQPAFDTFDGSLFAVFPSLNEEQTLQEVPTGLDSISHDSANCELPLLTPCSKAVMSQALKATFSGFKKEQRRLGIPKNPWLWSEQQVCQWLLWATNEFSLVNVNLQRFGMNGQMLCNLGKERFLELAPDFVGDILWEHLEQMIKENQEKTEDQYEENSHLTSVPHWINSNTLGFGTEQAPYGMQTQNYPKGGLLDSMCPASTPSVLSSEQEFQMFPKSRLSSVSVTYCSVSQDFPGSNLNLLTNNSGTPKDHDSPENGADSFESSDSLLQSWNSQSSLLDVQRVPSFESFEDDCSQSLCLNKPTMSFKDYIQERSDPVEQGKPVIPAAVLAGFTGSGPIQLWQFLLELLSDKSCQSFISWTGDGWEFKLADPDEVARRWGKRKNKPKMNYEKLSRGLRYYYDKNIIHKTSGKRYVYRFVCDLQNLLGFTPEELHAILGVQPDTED
# Method in brief: as §1
# ETV7 = target: T6, ETV7 (Homo sapiens, UniProt Q9Y603 1-341)
# T6 sequence: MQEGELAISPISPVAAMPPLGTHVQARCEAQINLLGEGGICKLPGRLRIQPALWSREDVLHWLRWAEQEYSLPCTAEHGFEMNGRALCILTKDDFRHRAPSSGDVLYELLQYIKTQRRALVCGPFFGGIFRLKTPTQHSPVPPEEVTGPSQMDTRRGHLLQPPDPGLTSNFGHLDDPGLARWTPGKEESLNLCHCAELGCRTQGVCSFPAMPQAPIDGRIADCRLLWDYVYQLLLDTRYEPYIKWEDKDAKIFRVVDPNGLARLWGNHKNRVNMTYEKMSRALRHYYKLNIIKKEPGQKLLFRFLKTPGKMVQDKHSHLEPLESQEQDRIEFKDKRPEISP
# Method in brief: as §1
# ETV3 = target: T7, ETV3 (Homo sapiens, UniProt P41162-2 1-143)
# T7 sequence: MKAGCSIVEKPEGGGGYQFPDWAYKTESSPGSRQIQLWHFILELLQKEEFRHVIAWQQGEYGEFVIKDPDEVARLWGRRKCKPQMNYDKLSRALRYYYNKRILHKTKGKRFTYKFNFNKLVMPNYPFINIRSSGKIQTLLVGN
# Method in brief: as §1
# ETV6 = ETV6 (Homo sapiens, UniProt P41212 1-452)
# Method in brief: as §1
# ETV6, sequence (P41212 whole entry): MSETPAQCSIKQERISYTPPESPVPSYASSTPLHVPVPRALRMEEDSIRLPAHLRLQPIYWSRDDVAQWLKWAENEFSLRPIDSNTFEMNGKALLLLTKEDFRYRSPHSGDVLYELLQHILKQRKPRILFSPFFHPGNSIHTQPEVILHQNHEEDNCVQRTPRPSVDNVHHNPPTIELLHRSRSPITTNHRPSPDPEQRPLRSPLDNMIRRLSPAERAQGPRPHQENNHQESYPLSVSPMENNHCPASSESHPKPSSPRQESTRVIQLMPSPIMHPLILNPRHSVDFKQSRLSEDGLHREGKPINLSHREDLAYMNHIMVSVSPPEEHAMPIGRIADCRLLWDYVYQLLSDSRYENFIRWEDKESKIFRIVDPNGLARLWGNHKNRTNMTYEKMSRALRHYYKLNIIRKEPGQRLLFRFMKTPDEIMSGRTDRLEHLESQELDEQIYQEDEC
sequence,measurement,setting,value
CTAGAA,binding signal,ETV2,"1.03 fold enrichment (6-mer frequency, TF over GST control)"
same,binding signal,ELF3,"1.03 fold enrichment (6-mer frequency, TF over GST control)"
same,binding signal,ERF,"1.28 fold enrichment (6-mer frequency, TF over GST control)"
same,binding signal,ETV3L,"1.03 fold enrichment (6-mer frequency, TF over GST control)"
same,binding signal,ETS2,"1.02 fold enrichment (6-mer frequency, TF over GST control)"
same,binding signal,ETV7,"1.02 fold enrichment (6-mer frequency, TF over GST control)"
same,binding signal,ETV3,"1.01 fold enrichment (6-mer frequency, TF over GST control)"
same,binding signal,ETV6,"1.04 fold enrichment (6-mer frequency, TF over GST control)"
